# Pol kappa inh-1: qHTS for Inhibitors of Polymerase Kappa | purified Pol kappa, fluorescent DNA synthesis assay, 10 min | 400,000 compounds, 0.53% hits | AID 588579, 2011 | DNA polymerase kappa (Homo sapiens), Q9UBT6 | Potency, µM (top dose mostly 107 µM), inactives show at the top dose activity, negative = inhibition, hits mostly inhibitors; also: % is scaled to controls: 0 for no effect and ±100 for the full control effect
#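 First, compounds were pin-transferred onto 10 nM Pol kappa. After 15 min at room temperature, substrate was added to 50 nM final. Fluorescence was then measured kinetically at 0 and 10 min.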
# FEN1 inhibitor: qHTS Assay for the Inhibitors of Human Flap endonuclease 1 (FEN1); P39748; Recombinant FEN1 flap cleavage, fluorescence, 15 min; Potency, µM (titrated, usually from 114 µM), inactives show at the highest dose activity change, negative = inhibition, usual class: inhibitors; 390,000 compounds, 0.35% hits; AID 588795, 2011; also: % is scaled to controls: 0 for no effect and ±100 for the full control effect; nearly all actives have a fitted effect of over 65% in size
#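 FEN1 at 10 nM preincubated with compounds 15 min at room temperature, then flap DNA substrate added at 50 nM final. Signal read at 0 and 15 min; concentration-response fitted with four-parameter Hill equation.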
# Pol iota inh: qHTS for Inhibitors of Polymerase Iota. DNA polymerase iota (Homo sapiens), Q9UNA4. Pol iota fluorescent replication assay, 10 min. Potency, µM (series often up to 115 µM), without a hit: at the top dose activity, negative = inhibition, hits mostly inhibitors. 390,000 compounds, 1% hits
#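 Fluorescent replication assay read twice, at 0 min and 10 min after adding 50 nM (final) substrate. Enzyme (10 nM) and compounds were first incubated 15 min at room temperature; enzyme-free buffer wells were negative controls.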
# Pol beta inh: qHTS Assay for Inhibitors of DNA Polymerase Beta; P06746; 340,000 compounds, 1.3% hits; Potency, µM (series often up to 114 µM), inactives show at the top dose activity change, negative = inhibition, most hits filed as inhibitors; Pol beta primer extension/strand displacement, fluorescence kinetic; also: % is scaled to controls: 0 for no effect and ±100 for the full control effect
#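 Human Pol beta at 10 nM; strand-displacement substrate 50 nM final. Compound exposure 15 min at room temperature before start, reaction 10 min at room temperature.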
# Pol eta inh-1: qHTS for Inhibitors of Polymerase Eta | Potency, µM (top dose mostly 114 µM), for the others: top-dose activity change, negative = inhibition, most hits filed as inhibitors | 390,000 compounds, 1.2% hits | recombinant Pol eta, fluorescent DNA replication assay | AID 588591, 2011 | DNA polymerase eta (Homo sapiens), Q9Y253; also: % is scaled to controls: 0 for no effect and ±100 for the full control effect
#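 Pol eta at 10 nM preincubated with compounds 15 min at room temperature; reaction started with fluorescent substrate (50 nM final) and read kinetically at 0 and 10 min.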
# WRN inhibitor: qHTS for Inhibitors of WRN Helicase. WRN helicase unwinding, fluorescent forked duplex, kinetic. AID 651768, 2012. Bifunctional 3'-5' exonuclease/ATP-dependent helicase WRN (Homo sapiens), Q14191. Potency, µM (doses to about 114 µM), without a hit: top-dose activity change, negative = inhibition, hits mostly inhibitors. 360,000 compounds, 0.46% hits; also: % is scaled to controls: 0 for no effect and ±100 for the full control effect; nearly all actives have a fitted effect of over 55% in size
#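 Fluorescence dequenching readout, ex 525 nm/em 598 nm, kinetic mode: forked duplex DNA (100 nM final) with adjacent fluorophore and quencher unwound by WRN (20 nM final) with 2 mM ATP. Compound preincubation 15 min, room temperature.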
# TbPGK inh: qHTS for inhibitors of Phosphogylcerate Kinase: Hit Validation Screen | shares compounds with Pol kappa inh-1 | TbPGK coupled GAPDH assay, Kinase-Glo luminescence | Potency, µM (titrated, usually from 57.5 µM), for inactives: at the highest dose activity change, negative = inhibition, usual class: inhibitors | 500 compounds, 79% hits; also: % is scaled to controls: 0 for no effect and ±100 for the full control effect; nearly all actives have a fitted effect of over 65% in size
# POLI cherry-pick: qHTS for Inhibitors of Polymerase Iota: Confirmatory Assay for Cherry-picked Compounds. AID 720496, 2013. Potency, µM, hits mostly inhibitors. Pol iota primer extension, TAMRA/BHQ fluorescence. shares compounds with Pol kappa inh-1. 1,500 compounds, 77% hits
# Pol kappa inh-2: qHTS for Inhibitors of Polymerase Kappa: Confirmatory Assay for Cherry-picked Compounds; shares compounds with Pol eta inh-1; purified Pol-kappa, fluorescent strand-displacement substrate; Potency, µM, usual class: inhibitors; 920 compounds, 76% hits; AID 720501, 2013
# Pol eta inh-2: qHTS for Inhibitors of Polymerase Eta: Confirmatory Assay for Cherry-picked Compounds | Pol eta primer extension, TAMRA/BHQ fluorescence, 10 min | shares compounds with Pol eta inh-1 | Potency, µM, usual class: inhibitors | 2,600 compounds, 64% hits | AID 720502, 2013
# The depositor's hits bear a star; u = inconclusive; x = no result shown; [ ] = dose if it differs, or a comment. The list is not random: actives were taken first. Their share in the collection is about 2.4%. Calls follow the shape of the dose curve; as a rule, active = well fitted curve in the direction sought with a large enough effect; inconclusive = small, poorly fitted or top-dose-only effect, or another doubt; inactive = no such curve, though single readings can be large; an effect the other way counts as inactive or inconclusive. Potency is read from the fitted curve at half-maximal effect.
SMILES,Pol kappa inh-1,FEN1 inhibitor,Pol iota inh,Pol beta inh,Pol eta inh-1,WRN inhibitor,POLI cherry-pick,Pol kappa inh-2,Pol eta inh-2,others
O=C(/C=C/c1ccccc1)NCCc1ccccc1,u,-7%,u,25µM*,20µM*,-11%,u,x,67*,TbPGK inh=21µM*
Cn1c(SCC(=O)N/N=C/C=C/c2ccco2)nc2ccccc21,79µM*,u,35µM*,22µM*,14µM*,u,67*,x,76*,
CC[C@H](C)[C@H](NC(=O)[C@H](Cc1ccc(O)cc1)NC(=O)[C@@H]1CCCN1C(=O)[C@H](CCCN=C(N)N)NC(=O)[C@H](CCCN=C(N)N)NC(=O)[C@@H]1CCCN1C(=O)[C@H](CCCCN)NC(=O)[C@H](CC(N)=O)NC(=O)[C@H](CCC(N)=O)NC(=O)[C@H](Cc1ccc(O)cc1)NC(=O)[C@H](CC(C)C)NC(=O)[C@@H]1CCC(=O)N1)C(=O)N[C@@H](CC(C)C)C(=O)O,16%[60.1 µM],x,x,x,x,x,x,x,x,
Cc1ccc(C(=O)O)cc1N1C(=O)c2cccc3c([N+](=O)[O-])ccc(c23)C1=O,40µM*,u,16µM*,18µM*,10µM*,u,27*,6.7*,30*,
COCCN(C(=O)c1cc2c(s1)CCC2)c1c(N)n(CC(C)C)c(=O)[nH]c1=O,45µM*,-2%,20µM*,x,8.9µM*,45µM*,21*,19*,48*,
O=C(O)CCN1C(=O)/C(=C/c2cn(-c3ccccc3)nc2-c2cccs2)SC1=S,89µM*,u,32µM*,-16%,35µM*,-22%[11.6 µM],19*,x,43*,
COc1ccc(CCN2CC(C(=O)NCCc3ccccc3)CC2=O)cc1OC (stereo not drawn),4%,-5%,27%,u,-16%,-7%,x,x,x,
CCOc1ccc(/C=N/NC(=O)c2[nH]ncc2Br)c(O)c1,-1%,-20%,21%,23%,-7%,-7%,x,x,x,TbPGK inh=18µM*
O=C(O)c1cccc(-n2cccc2/C=C2\NC(=O)N(Cc3ccc(F)cc3)C2=O)c1,79µM*,u,22µM*,11µM*,20µM*,u,67*,x,30*,
COc1ccc2c(c1)OC/C(=C/c1ccc(O)c(O)c1)C2=O,-9%[60.1 µM],x,x,x,x,x,x,x,x,
O=c1cc(-c2ccccc2)oc2cc(O)c(O)c(O)c12,20µM*,35µM*,u,x,3.2µM*,u,u,x,15*,
CCNc1ncc2nc(-c3ccccc3)c(=O)n(C[C@H]3CCCO3)c2n1,-1%[60.1 µM],x,x,x,x,x,x,x,x,
CCC1=NN2C(=N)/C(=C/c3cc(C)n(Cc4ccccc4)c3C)C(=O)N=C2S1,-5%,-16%,141%,u,-17%,-26%,x,x,x,

# Assay outcomes from PubChem.
